These results are taken from publication PMC4336329 (PLoS ONE, 2015).

In all, about 310,000 compounds went through this assay and about 2,200 (0.71%) showed an effect of 50% or more. Effects have a minus sign here. The entries come from a sample that favours strong results as a whole.

Chain of human ether-à-go-go-related gene (hERG) potassium channel (Q12809 whole entry, looked up): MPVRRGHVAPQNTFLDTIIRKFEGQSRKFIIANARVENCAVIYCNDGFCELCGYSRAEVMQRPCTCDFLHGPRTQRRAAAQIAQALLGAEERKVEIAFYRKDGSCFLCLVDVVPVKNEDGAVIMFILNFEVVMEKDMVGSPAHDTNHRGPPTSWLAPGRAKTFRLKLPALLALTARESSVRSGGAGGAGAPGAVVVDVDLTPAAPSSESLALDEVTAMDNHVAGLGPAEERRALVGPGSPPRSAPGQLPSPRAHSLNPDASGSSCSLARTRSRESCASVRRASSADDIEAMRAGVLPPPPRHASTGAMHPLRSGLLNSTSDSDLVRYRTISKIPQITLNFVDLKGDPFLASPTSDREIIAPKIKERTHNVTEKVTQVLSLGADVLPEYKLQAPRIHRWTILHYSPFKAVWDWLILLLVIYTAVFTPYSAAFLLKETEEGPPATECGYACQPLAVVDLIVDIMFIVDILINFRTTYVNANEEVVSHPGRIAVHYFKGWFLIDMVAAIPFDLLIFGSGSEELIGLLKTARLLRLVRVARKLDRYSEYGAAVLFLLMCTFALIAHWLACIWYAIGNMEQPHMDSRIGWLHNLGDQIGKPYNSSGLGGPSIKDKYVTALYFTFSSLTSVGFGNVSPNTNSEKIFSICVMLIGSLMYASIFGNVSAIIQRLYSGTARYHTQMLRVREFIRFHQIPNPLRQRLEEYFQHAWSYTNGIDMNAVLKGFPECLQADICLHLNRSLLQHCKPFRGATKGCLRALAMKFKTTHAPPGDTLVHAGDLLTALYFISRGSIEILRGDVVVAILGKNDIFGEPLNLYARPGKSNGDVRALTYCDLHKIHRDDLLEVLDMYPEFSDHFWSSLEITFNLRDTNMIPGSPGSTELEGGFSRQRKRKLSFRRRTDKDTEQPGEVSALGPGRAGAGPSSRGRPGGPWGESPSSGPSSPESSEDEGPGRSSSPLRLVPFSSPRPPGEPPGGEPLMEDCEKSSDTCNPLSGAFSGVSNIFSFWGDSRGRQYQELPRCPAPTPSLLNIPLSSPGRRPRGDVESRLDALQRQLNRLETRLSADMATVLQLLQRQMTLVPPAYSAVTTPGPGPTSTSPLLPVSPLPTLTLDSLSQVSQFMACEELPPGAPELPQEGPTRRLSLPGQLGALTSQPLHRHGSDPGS

The assay has as its target human ether-à-go-go-related gene (hERG) potassium channel (human, UniProt Q12809). The assay can be described thus: primary screen, population patch clamp on CHO cells stably expressing hERG; higher = less effect of the substance.
On to `Cc1csc(NC(=O)CSc2nnc(CCNC(=O)c3ccc(Cl)c(Cl)c3)n2C)n1`, for which the “hERG current change (%, negative = inhibition) at 1uM” value was 2.76%. With `O=C(NCCCn1ccnc1)/C(=C/c1ccc(F)cc1)NC(=O)c1ccccc1`, the “hERG current change (%, negative = inhibition) at 1uM” value is -72.2%. Next, `Cc1nc2c(-c3ccccc3)c[nH]n2c(=O)c1Cc1ccccc1`: 13.3%. Regarding `Cc1ncc(S(=O)(=O)c2ccccc2)c(-c2ccccc2Cl)n1`, the “hERG current change (%, negative = inhibition) at 1uM” value is 2.7%. With `COc1ccc(C(=O)c2coc3ccc(O)c(CN4CCCC4)c23)cc1`, the “hERG current change (%, negative = inhibition) at 1uM” value is given as -56.9%. For `Cc1cc(NC(=O)CSc2nc3c(c(=O)n2-c2ccc(Br)cc2)SCC3)no1`, the “hERG current change (%, negative = inhibition) at 1uM” value came to 6.41%. Next, `CC(C)C(=O)N1CCN(c2ccccc2NC(=O)Cc2ccc(Cl)cc2)CC1`: -38.9%; `COc1ccc(CN2CCN(c3ccccc3F)CC2)c(OC)c1`: -57.8%; `CCOc1ccc(NC(=O)C(=O)NCCN2CCN(S(=O)(=O)c3ccc(C)cc3)CC2)cc1`: 11.6%.

For `CCCS(=O)(=O)N1CCN(C(=O)COc2ccc(OC)cc2)CC1.O=C(O)C(=O)O`, the “hERG current change (%, negative = inhibition) at 1uM” value is 11.7%. As to `CN1CCN(c2ccc(CNS(=O)(=O)Cc3cccc(C(F)(F)F)c3)cc2)CC1`, the “hERG current change (%, negative = inhibition) at 1uM” value is given as 7.74%. To `Cc1cc(CN(C)C(=O)c2ccc(OC3CCN(Cc4ccccn4)CC3)cc2)on1` belongs -2.96%.

As for `CC(=O)c1cc(CN2CCC(n3nccc3NC(=O)c3ccccc3C)CC2)cs1`, the “hERG current change (%, negative = inhibition) at 1uM” value amounted to -15.8%. Regarding `C/C(Cl)=C/Cn1c(SC(C)C)nc2c1c(=O)[nH]c(=O)n2C`, the “hERG current change (%, negative = inhibition) at 1uM” value is listed as 6.96%.

As for `CCn1c(=S)sc2c(=O)[nH]c(C)nc21`, the “hERG current change (%, negative = inhibition) at 1uM” value turned out to be 13.5%. On to `COc1ccc(-c2n[nH]c(C)c2-c2ccc(Cl)cc2)c(O)c1`, for which the “hERG current change (%, negative = inhibition) at 1uM” value was determined as 10.2%. To `COc1cccc(/C=C/C(=O)OCC(=O)Nc2cc(C(F)(F)F)ccc2Cl)c1` belongs 8.68%; to `CC(=O)Nc1ccc2c(c1)nc(CCN1CCC(C)CC1)n2C`, 12.4%; to `O=C(N/C(=C\c1ccccc1)C(=O)N1CCCCCC1)c1ccccc1`, 21.1%. Take `Br.CCc1ccc(C2=CSC3=NCCN23)cc1`: the “hERG current change (%, negative = inhibition) at 1uM” value was 1.72%. `O=S(=O)(c1ccccc1)N(CC(O)CN1CCOCC1)c1ccccc1` (stereo not shown): the “hERG current change (%, negative = inhibition) at 1uM” value was determined as 9.04%. For `O=C(CSc1nc2ccccc2c(=O)n1Cc1ccco1)NCCN1C(=O)CSC1=O`, the “hERG current change (%, negative = inhibition) at 1uM” value is given as -56%. To `COc1ccc(OC(=O)NCCc2ccccc2)cc1` belongs 12.2%; to `Cc1ccc(NC(=O)CN(c2ccc(Cl)cc2)S(=O)(=O)c2cc([N+](=O)[O-])ccc2Cl)cc1`, 7.07%. Take `CC1(C)C2CC=C(/C=N/NC(=O)C(N)=O)C1C2` (stereo not shown): the “hERG current change (%, negative = inhibition) at 1uM” value is 10.3%. As to `CCOCCCN(C)C1CCN(C(=O)c2oc3ccccc3c2NC(=O)COc2ccc(F)cc2)CC1`, the “hERG current change (%, negative = inhibition) at 1uM” value is -85.9%. Next, `Cc1ccc(NC(=O)Cn2cccc2C2=NC(c3ccccc3)CO2)c(C)c1` (stereo not shown): 3.9%. For `CN(c1ccc(C(=O)NCCSCc2ccc(Cl)cc2)cc1)S(=O)(=O)c1ccccc1`, the “hERG current change (%, negative = inhibition) at 1uM” value came to 14.1%. Next, `CC(=O)Nc1ccc(CNc2ncnc3ccc(-c4c(C)noc4C)cc23)cc1`: 11.5%; `Cc1c(C(=O)N2CCOCC2)[nH]c2ccc(OCc3ccccc3)cc12`: -1.19%. Next, `CC(=O)NC(c1ccco1)c1ccc2cccnc2c1O` (stereo not shown): -3.48%; `CCOc1ccc(C(=S)N2CCCC2)cc1`: 5.79%; `COc1cccc(NC(=O)c2cc(-c3cccnc3)nc3c(Cl)cccc23)c1`: 7.59%.

For `COCCSc1nc2c(c(=O)[nH]c(=O)n2C)n1Cc1cccc(C)c1`, the “hERG current change (%, negative = inhibition) at 1uM” value is given as -5.69%. On to `COc1cccc2sc(N(CCCN(C)C)C(=O)COc3ccc(Cl)cc3)nc12.Cl`, for which the “hERG current change (%, negative = inhibition) at 1uM” value was -68.9%.

On to `COc1ccc2nc(C)cc(N3CCOCC3)c2c1`, for which the “hERG current change (%, negative = inhibition) at 1uM” value is given as 7.31%. On to `Cc1ccc(CNC(=O)CSc2nc3ccccc3c(=O)n2CCCO)cc1`, for which the “hERG current change (%, negative = inhibition) at 1uM” value is on record as -51.3%. Next, `Cc1ccc2c(CN3CCCCC3)cc(=O)oc2c1`: 6.38%; `CCOC(=O)c1oc2ccccc2c1NC(=O)c1ccc(S(=O)(=O)N2CCCC2)cc1`: -6.45%. To `O=C(CSc1ccc2nnc(-c3ccccn3)n2n1)NCc1ccc2c(c1)OCO2` belongs -65.8%; to `Cc1cccc(C(=O)NCC2CCN(C(=O)c3cccc(C)c3)CC2)c1`, -2.21%.

As for `O=C(NCc1ccc(F)cc1)C1CCN(C(=O)NCc2ccccc2)CC1`, the “hERG current change (%, negative = inhibition) at 1uM” value is given as 19.1%. On to `COc1ccc(OC)c(N2C(=O)CC(Cc3cc(C)cc(C)c3)C2=O)c1` (stereo not shown), for which the “hERG current change (%, negative = inhibition) at 1uM” value turned out to be 5.71%.
